This is a sample that favours compounds with a hit; in the whole collection about 11% have one here.
Pf growth 96h: inhibits malaria parasite growth, 96 h. Potency, µM (top dose mostly 28.7 µM), for inactives: top-dose activity change, negative = inhibition, usual class: inhibitors. hit rate 6.9% among 320,000. P. falciparum luciferase reporter growth, 96 h; further: on the % scale 0 is the no-effect control and ±100 the full control effect
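96 h incubation, 37 C, 5% CO2, of luciferase-reporter P. falciparum-infected RBCs (2% hematocrit, 0.05% parasitemia final) with test compounds; endpoint luminescence.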
Pf growth 48h: inhibits P. falciparum growth in the first generation, 48 h. P. falciparum luciferase growth in erythrocytes, 48 h. Potency, µM (highest dose often 28.7 µM), without a hit: at the top dose activity change, negative = inhibition, usual class: inhibitors. hit rate 5.9% among 310,000; further: on the % scale 0 is the no-effect control and ±100 the full control effect
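Luciferase-expressing parasites in RBCs, 2% Hct / 0.1% parasitemia final; RPMI 1640 + 0.5% Albumax; 37 C, 5% CO2, one generation; luminescence read-out, lower signal = inhibition.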
NS1 function inh: inhibitors of influenza NS1 protein function; hit rate 0.4% among 270,000; AID 2326; Potency, µM (doses to about 46.1 µM), for the others: top-dose activity, positive = more growth; calls by dose curve; further: actives are rising curves; nearly all actives have a fitted effect of over 50% in size
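In this qHTS, NS1 from influenza A is expressed in budding yeast, where it slows growth. Cells are switched from glucose to 2% galactose medium (pH 6.0, -URA), treated with compound, and growth recovery is read at OD600.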
AMA1-RON2 inh: disrupts binding of P. falciparum AMA1 to RON2. AlphaScreen AMA1-biotinylated RON2 peptide binding. Potency, µM (highest dose often 58.2 µM), inactives show at the top dose activity change, negative = inhibition, actives largely listed as inhibitors. hit rate 0.2% among 360,000. AID 720542;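 further: 0% = vehicle wells and -100% = peptide control; nearly all actives have a fitted effect of over 45% in size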
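AMA1 (3D7) with his tag at 25 nM final met compounds first, then biotinylated RON2 peptide at 25 nM; detection used donor plus acceptor beads, 10 µg/mL apiece, read by AlphaScreen after 30 min at room temperature.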
Sm TGR block: blocks Schistosoma mansoni thioredoxin glutathione reductase; purified TGR, DTNB reduction, TNB absorbance 405 nm; Potency, µM (top dose mostly 114 µM), without a hit: at the highest dose activity change, negative = inhibition, actives largely listed as inhibitors; hit rate 3% among 360,000; AID 485364; further: on the % scale 0 is the no-effect control and ±100 the full control effect; nearly all actives have a fitted effect of over 60% in size
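First, TGR (20 nM dispensed) and NADPH were mixed with compound. Second, a 15 min room-temperature incubation followed. Third, further NADPH and then DTNB were added to start the reaction. Finally, TNB absorbance was monitored kinetically.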
Active calls of the source: *; ? = inconclusive; / = no result shown; [ ] = remark or other dose. Unless noted, the call rests on the fitted dose curve; in most records, active means well fitted curve in the direction sought with a large enough effect; inconclusive means small, poorly fitted or top-dose-only effect, or another doubt; inactive means no such curve, though single readings can be large; an effect the other way counts as inactive or inconclusive. Potency means the concentration at half of the fitted maximal effect.

SMILES	Pf growth 96h	Pf growth 48h	NS1 function inh	AMA1-RON2 inh	Sm TGR block
CN(C)C/C=C(/c1ccc(Br)cc1)c1cccnc1	15.1µM*	12µM*	-13.2%	10.8%	/
O=C(NCCO)C(=O)Nc1cc2c3c(c1)CCN3C(=O)CC2	33.5%	38.5%	-7.7%	1.3%	-2.0%
Cc1ccc(S(=O)(=O)N2CCC(C(=O)N[C@@H](Cc3ccccc3)C(=O)O)CC2)cc1	-16.9%	13.5%	1.3%	-6.9%	79.4µM*
O=C(Nc1ccon1)c1cc(-c2ccccc2)nc2ccccc12	/	7.38µM*	-60.7%	-3.3%	-10.9%
COc1cc2c(cc1OC)C(COc1cc(C)cc(C)c1)N(C(=O)C(C)(C)C)CC2 (stereo not given)	/	/	/	/	6.2%
COc1ccc(-c2cc(C(=O)N3CC4(C)CC3CC(C)(C)C4)no2)cc1OC (stereo not given)	?	0.928µM*	-52.3%	-16.7%	7.9%
COc1ccc(NC(=O)CSc2ccc(-c3sc(C)nc3C)nn2)cc1	13.1µM*	-15.0%	-2.8%	1.6%	-5.2%
O=C(NCc1cccnc1)/C(=C\c1ccc(-c2cccc(Cl)c2)o1)S(=O)(=O)c1ccccc1	?	9.28µM*	-14.1%	-11.7%	17.8µM*
O=C(CCCCCn1c(=S)[nH]c2cc3c(cc2c1=O)OCO3)N1CCN(Cc2ccccc2)CC1	-1.1%	11.7µM*	-27.3%	73.3%	-6.8%
CC(=O)c1cccc(NC(=O)CSc2ccc(-c3sc(C)nc3C)nn2)c1	13.1µM*	-15.0%	-6.6%	-9.5%	-2.4%
O=C(Nc1ccccc1)/C(=C\c1cccs1)NC(=O)c1ccccc1	1.47µM*	20.4%	-2.1%	-0.6%	-5.3%
COc1ccc(OC)c(NC(=O)c2cc(S(=O)(=O)N(C)C)ccc2N2CCCC2)c1	?	13.1µM*	/	0.7%	-6.7%
Clc1cccc(CSc2nnc(-c3ccccn3)n2Cc2ccco2)c1	?	?	-95.2%	7.8%	39.8µM*
O=C(O)CNC(=O)C(c1ccccc1)c1ccccc1	-22.7%	13.1µM*	1.4%	-16.2%	8.3%
CCCCC(=O)NC(c1ccco1)c1c(O)ccc2ccccc12 (stereo not given)	?	11.7µM*	4.6%	-9.4%	0.3%
O=C(NC1CC1)c1ccc(NS(=O)(=O)c2ccc(F)cc2)cc1	34.8%	1.0%	/	10.9%	0.0%
Cc1ccc(S(=O)(=O)c2ncccc2[N+](=O)[O-])cc1	?	/	-108.8%	-6.2%	0.355µM*
O=C(NCc1cccs1)c1nn(-c2ccccc2)nc1CO	/	/	/	/	2.2%
CN(C)c1ccc(-c2csc(C(O)c3ccccc3)n2)cc1 (stereo not given)	/	/	/	25.1µM*	/
CCn1c(CN2CCCCC2)nc2cc(NC(=O)COc3ccc([N+](=O)[O-])cc3)ccc21	/	/	/	/	-1.9%
CC(C)(C)NC(=O)c1ccc2c(c1)N(CC(=O)N1CCN(c3ccc(F)cc3)CC1)C(=O)C(C)(C)O2	/	10.4µM*	-6.7%	-16.7%	0.0%
CCC(C)Sc1cccc(-c2nc3ccccn3c2NCc2ccccc2)c1 (stereo not given)	/	/	/	16.3%	/
COc1ccccc1NC(=O)CSc1ccc(-c2sc(C)nc2C)nn1	/	/	/	/	3.3%
O=C(CC(CC(=O)c1ccccc1)c1ccccn1)c1ccccc1	/	/	/	23.5%	/
O=C(O)CNc1nc(-c2ccccc2)c2cc([N+](=O)[O-])ccc2n1	14.8%	6.2%	-7.7%	-2.8%	-13.9%
SMILES	Pf growth 96h	Pf growth 48h	NS1 function inh	AMA1-RON2 inh	Sm TGR block
COc1cccc(-c2ncc3ccccc3c2COC(=O)c2ccc(C(F)(F)F)cc2)c1	2.94µM*	?	/	2.2%	1.0%
O=C(CCCC(=O)c1ccc(F)cc1)c1ccc(F)cc1	168.6%	/	-6.1%	37.2%	-1.1%
O=C(c1ccccc1)N1CCCCC(Cl)C1=O (stereo not given)	17.0%	-1.9%	/	-1.0%	3.2%
CC[C@]12c3[nH]c4cc(CCC(=O)N(C)C)ccc4c3CCN1C(=O)[C@@H](CC(=O)NC/C=C(\C)CCC=C(C)C)C[C@@H]2C(=O)N1CCN(C(=O)c2ccco2)CC1	/	/	/	-10.8%	/
CCN(CC)c1ccc(NC(=S)NC(=O)c2cccs2)cc1	?	?	-8.0%	?	8.91µM*
Cn1c(SCC(=O)c2ccccc2)nnc1-c1ccco1	14.7µM*	78.5%	2.3%	25.4%	?
Cc1cc(S(=O)(=O)N2CCCC2)ccc1OCC(=O)Nc1ccccc1	-24.4%	-8.5%	5.4%	-9.0%	2.6%
C/C=C/c1ccc(OCC(=O)N(C)CC(=O)Nc2ccc(F)cc2)c(OC)c1	2.7%	2.3%	/	-2.4%	0.0%
O=C(CSc1ccc(-c2ccco2)nn1)Nc1ccccc1F	-28.7%	6.2%	-4.6%	-16.3%	14.1µM*
CCCCn1c(N)c(N(CCC(C)C)C(=O)C2=NN(c3ccccc3)C(=O)CC2)c(=O)[nH]c1=O	14.4%	0.9%	/	-0.3%	-4.1%
Cc1ccc(S(=O)(=O)NC2CCCC2)cc1C	0.0%	/	9.0%	-2.1%	-6.9%
CN1/C(=C/C(=O)c2ccc(Cl)cc2)Sc2cc3c(cc21)OCO3	9.4%	121.3%	16.9%	12.7%[2.32 µM]	8.6%
CN(Cc1ccccc1O)CC1CCCN(CCc2ccc(Cl)cc2)C1 (stereo not given)	-14.3%	10.4µM*	-24.9%	-9.1%	2.5%
CCOc1ccc2nc(NC(=O)CS(=O)(=O)c3ccccc3)sc2c1	5.22µM*	39.2%	-17.6%	-4.5%	-12.8%
CC(C)Oc1ccc(C(CCN)C2CCCCC2)cc1 (stereo not given)	?	?	9.6%	-4.8%	4.6%
CN(C)C(=O)c1ccc2c(c1)N(CC(=O)NCc1ccccc1Cl)C(=O)C1CCCCN21 (stereo not given)	/	/	/	/	-25.9%
COc1cccc(COc2ccc3c(C)c(Cc4ccccc4)c(=O)oc3c2)c1	/	/	/	5.8%	/
CCOc1ccc(C2CC(=O)Nc3nc(SCc4ccccc4C)[nH]c(=O)c32)cc1OC (stereo not given)	/	/	/	/	-0.4%
CN(C)C(=O)CN1C(=O)NC(c2ccccc2)(c2ccccc2)C1=O	18.2%	25.4%	-13.1%	-4.3%	-4.5%
Cc1ccc(/C=C/c2nc3ccccc3[nH]2)o1	?	115.3%	/	2.1%	3.55µM*
Cc1occc1C(=O)N(C)CC1CCCN(CCc2ccc(Cl)cc2)C1 (stereo not given)	/	/	/	-2.7%	/
COCCN(C(=O)CCC(=O)Nc1ccccn1)C(C(=O)NCCC(C)C)c1ccc(C)cc1 (stereo not given)	9.1%	-0.6%	-1.7%	-0.4%	-2.1%
CCOc1ccc(CCNc2nc3ccccc3n3c(C)nnc23)cc1OCC	16.1%	5.22µM*	0.7%	14.1%	9.1%
COc1ccccc1NC(=O)C(=O)NCC(c1cccnc1)N1CCc2ccccc2C1 (stereo not given)	/	/	/	/	0.4%
